# Screening results as filed in PubChem BioAssay.
# A selection: hits, their analogues and other compounds. The true share with any hit is near 2.4%.
# Cruzain inh noDet: blocks cruzain activity in detergent-free assay; P25779; purified cruzain, Z-FR-AMC fluorescence, no detergent; Potency, µM, for inactives: max response, negative = inhibition, most hits filed as inhibitors; actives 2.3% (n = 200,000);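 note: plate controls were enzyme without inhibitor for no effect and buffer without enzyme for full effect; nearly all actives have a fitted effect of over 40% in size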
# Target sequence (P25779 123-467 limits assumed): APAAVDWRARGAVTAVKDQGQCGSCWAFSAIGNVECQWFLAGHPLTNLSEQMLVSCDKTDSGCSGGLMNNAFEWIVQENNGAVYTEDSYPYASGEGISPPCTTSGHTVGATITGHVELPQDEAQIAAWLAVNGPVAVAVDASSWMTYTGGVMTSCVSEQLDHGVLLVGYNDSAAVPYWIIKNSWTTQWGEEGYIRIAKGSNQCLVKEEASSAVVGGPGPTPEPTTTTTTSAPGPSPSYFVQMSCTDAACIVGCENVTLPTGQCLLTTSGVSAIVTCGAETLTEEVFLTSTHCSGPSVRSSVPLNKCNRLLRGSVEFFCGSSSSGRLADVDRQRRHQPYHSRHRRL
#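 Purified cruzain at 1.5 nM, pre-incubated 15 min with compound at room temperature in 100 mM sodium acetate pH 5.5, 5 mM DTT, 0.00005% Triton X-100. Reaction started with 2 uM Z-FR-AMC; AMC fluorescence increase over 60 s gives rate.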
# Cruzain Triton: blocks cruzain activity in presence of Triton detergent; P25779; purified cruzain, Z-FR-AMC fluorescence, 0.01% Triton; Potency, µM, without a hit: max response, negative = inhibition, hits mostly inhibitors; actives 0.43% (n = 200,000); AID 1478;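 note: plate controls were neutral wells for no effect and buffer without enzyme for full effect; nearly all actives have a fitted effect of over 40% in size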
#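 Z-FR-AMC hydrolysis (2 uM substrate) by cruzain (1.5 nM) monitored kinetically at ex 360/em 450 nm after 15 min room-temperature compound exposure; 0.01% Triton X-100, pH 5.5, 5 mM DTT.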
# * = called active by the depositor; ? = inconclusive; ! = not active in a repeat. Calls come from the whole dose curve; as a rule, active = well fitted curve in the direction sought with a large enough effect; inconclusive = small, poorly fitted or top-dose-only effect, or another doubt; inactive = no such curve, though single readings can be large; an effect the other way counts as inactive or inconclusive. Potency is the fitted concentration of half-maximal effect.
SMILES,Cruzain inh noDet,Cruzain Triton
COc1cccc(C(=O)NCC(=O)N/N=C/c2cccc(OC(=O)c3ccc([N+](=O)[O-])cc3)c2)c1,?,-19%
Cc1ccc(C(=O)NCC(=O)OCC(=O)NC2CCS(=O)(=O)C2)cc1C (stereo not given),25µM*,16µM*
Cc1cccc(Nc2nnc(SCC(=O)Nc3cccc(S(=O)(=O)N4CCCCC4)c3)s2)c1,13µM*,-3%
O=C(Nc1ccccc1N1CCCC1)c1ccc(Br)o1,-6%,-4%
Cc1cc(NC(=O)CSc2nc3ccccc3c(=O)n2-c2ccccc2)no1,-11%,11%
Cc1ccc(CCNC(=O)c2ccc3c(c2)N(Cc2cccc(C)c2)C(=O)c2ccccc2S3(=O)=O)cc1,?,0%
CC(=O)NC(=S)Nc1ccc(NC(=O)c2cccs2)cc1,-10%,1%
Cc1ccc(-n2c(=O)c3oc4ccccc4c3n(Cc3cccc(F)c3)c2=O)cc1C,?,-4%
CCN1CCN(c2csc3ccc(C)cc3c2=O)CC1,-3%,-4%
CCCCCCNc1cc2n(c(=O)n1)CCc1cc(OC)c(OC)cc1-2,-13%,-16%
O=C(Nc1ccc(N2CCCC2)c(Cl)c1)c1ccc(Br)o1,10µM*,-14%
Cc1ccc(NC2=C/C(=N/S(=O)(=O)c3cccs3)c3ccccc3C2=O)cc1C,10µM*,-1%
Cc1cc(C)nc(NC(=NCCc2c[nH]c3ccccc23)NC(=O)Nc2ccc(Cl)c(Cl)c2)n1,7.9µM*,-2%
CCCCCc1ccc(-c2ccc(/C=C/C(N)=O)cc2)nc1,13µM*,-1%
CC1(C)CC(C)(c2ccc(O)cc2O)N(c2ccc3ccccc3c2)C(=S)N1 (stereo not given),10%,-7%
O=C(CCCCCCCCCCCCC1CCCC1)Nc1ccc(S(=O)(=O)c2ccc(NC(=O)CCCCCCCCCCCCC3CCCC3)cc2)cc1,-7%,2%
CCCCn1c(=O)[nH]c(=O)c2c1nc(COc1ccc(C#N)cc1)n2CCC,-6%,5%
N#CC(C#N)=NNc1ccc2cn[nH]c2c1,?,-18%
Cc1nc(S(=O)(=O)c2ccc(Cl)cc2)c(NCc2ccccc2)o1,32µM*,?
Cc1cc2nc(-c3ccc(SCC(=O)Nc4ccc5c(c4)OCCO5)nc3)[nH]c2cc1C,16µM*,-5%
O=[N+]([O-])c1ccccc1Oc1ccccc1Cl,-2%,-4%
CCCn1c(=O)[nH]c(=O)c2c1nc(-c1ccc(OC(F)(F)C(F)C(F)(F)F)cc1)n2CCOC (stereo not given),?,-10%
Cc1onc(-c2c(F)cccc2Cl)c1C(=O)Nc1sc2c(c1C(N)=O)CCC2,?,-15%
Clc1ccc(-c2cnc3ccccc3n2)cc1,-7%,-4%
CCC(C)C(=O)Nc1nc(C)c(-c2csc(Nc3cc(OC)ccc3OC)n2)s1 (stereo not given),-20%,-6%
SMILES,Cruzain inh noDet,Cruzain Triton
O=S(=O)(c1ccccc1)c1nc(-c2cccc(Cl)c2)oc1NCc1ccccc1,9%,0%
O=C(O)C1CCC(=O)N1Cc1ccccc1Cl (stereo not given),8%,4%
CCCc1cc(=O)[nH]c(SCC(=O)c2cc(C)n(CCOC)c2C)n1,6%,1%
O=C(COc1ccc(Cl)cc1)Nc1cc(S(=O)(=O)N2CCCCC2)ccc1N1CCCCC1,16µM*,-2%
CCOC(=O)/C=c1\s/c(=C\c2ccc(C)cc2)c(=O)n1CC(=O)NCc1ccco1,16µM*,-1%
CCCCn1c(COc2cccc(OC)c2)nc2ccccc21,-6%,-9%
Cc1ccc(C(=O)COC(=O)C2CC(=O)N(c3nc(-c4ccccc4)cs3)C2)cc1C (stereo not given),32µM*,2%
CCOC(=O)c1c(NC(=O)C2c3ccccc3Oc3ccccc32)sc(C)c1C,?,-4%
O=C(O)c1cc(N/N=C/c2ccc3c(c2)OCCO3)ccc1Cl,-1%,-8%
COC(=O)c1oc2ccc(Cl)cc2c1NC(C)=O,2%,-2%
O=C(N/N=C/C=C/c1ccccc1)c1ccc(Br)cc1,20µM*,3%
CCOc1ccc(S(=O)(=O)Nc2ccc3c(c2)CCCN3S(=O)(=O)c2ccc(C)cc2)cc1,?,-2%
O=C(CNS(=O)(=O)c1ccc(F)cc1)N1CCN(c2ccc(F)cc2)CC1,8%,6%
CCN(C(=O)Cc1ccccc1OC)c1nnc(-c2ccncc2)s1,3%,2%
Cc1cc(C(=O)Cn2nc(C(=O)O)c3ccccc3c2=O)c(C)n1-c1ccc(F)cc1,25µM*,-9%
CCN(CC)CCOC(=O)c1ccc(NC(=O)c2nn(C)c3c2COc2ccccc2-3)cc1,17%,-2%
O=S(=O)(c1cccc(Cl)c1)n1c(/C=C/c2ccccc2Cl)nc2ccccc21,7.9µM*,-10%
Oc1ccc(Cl)cc1-c1cc(-c2ccccc2)n[nH]1,-10%,-13%
Cc1ccc(CNC(=O)c2ccc(Nc3nc4ccccc4n4nnnc34)cc2)cc1,-12%,-1%
Cc1ccc(C)c(NC(=O)c2nc(S(C)(=O)=O)ncc2N(Cc2ccc(C(C)(C)C)cc2)Cc2ccco2)c1,7.9µM*,-3%
COc1cccc2cc(C(N)=O)/c(=N/NC(=O)COc3ccc(Cl)cc3)oc12,?,2%
CCOC(=O)N1CCN(C(=O)CS(=O)(=O)c2cn(Cc3ccccc3Cl)c3ccccc23)CC1,?,3%
c1ccc(-c2ccc(N3CC4(CCNCC4)C3)cc2)cc1,?,1%
COC(=O)c1ccccc1NC(=O)Cn1nc(C(F)(F)F)c2c1CCCC2,8%,-11%
Cc1ccc(C(=O)Nc2ncc(Cc3ccccc3)s2)o1,-6%,-2%
SMILES,Cruzain inh noDet,Cruzain Triton
COC(=O)c1cc(=O)n(Cc2ccc3c(c2)OCO3)c(=Nc2ccc(F)c(Cl)c2)s1,20µM*,-2%
Cc1ccc(NC(=O)CSc2nc(=O)n(Cc3cccnc3)c3c2CCC3)cc1F,11%,-3%
CCOC(=O)c1cc(-c2ccccc2)sc1NC(=S)Nc1cc(C)ccn1,13µM*,7%
NC(=O)c1cccnc1,3%,3%
CC1=NN(c2ccccc2)C(=O)/C1=C\C=C1\N(C)c2ccccc2C1(C)C,-8%,-20%
CCOC(=O)c1cnc2c(C)cc(C)cc2c1Nc1ccc(S(=O)(=O)Nc2ncccn2)cc1,?,-9%
Cc1cc(NC(=O)c2cc(Cl)ccc2Cl)ccc1-c1cc2ccccc2oc1=O,17%,-5%
Cc1ccc(-c2cc3nc(-c4ccccc4)cc(N)n3n2)cc1,25µM*,7%
N#Cc1c(NC(=O)CCC(=O)O)sc2c1CCCC2,4%,-1%
CCOc1ccc2nc(NC(=O)c3cccc(-c4cc5ccccc5oc4=O)c3)sc2c1,13µM*,-2%
CCc1ccc(NC(=O)C2CCN(c3nn4c(=O)cc(C)nc4s3)CC2)cc1,-3%,-2%
Cc1cc(C)cc(OCC(=O)Nc2ccc(N3CCN(S(C)(=O)=O)CC3)cc2)c1,16µM*,-1%
O=C(CSc1ccc(Cl)cc1)Nc1nnc(-c2cccc([N+](=O)[O-])c2)s1,?,-2%
CCOC(=O)c1c(NC(=O)C2=C(C)NC(=S)NC2c2ccc(F)cc2)sc(C)c1C (stereo not given),16µM*,-6%
O=C(CSc1ncc(S(=O)(=O)c2ccc(Cl)cc2)c(=O)[nH]1)Nc1cccc(C(F)(F)F)c1,21%,?
COc1ccc(CCNC(=O)CCc2cn(Cc3ccccc3Cl)c3ccccc23)c(OC)c1,-8%,-3%
COc1ccc(-c2nc3c(c(SCC(=O)N4CCCCC4)n2)Cc2cc(C)ccc2O3)cc1,5%,-3%
C/C(=N\NC(=O)CNc1cccc(C)c1)c1ccc(Br)s1,-12%,-11%
